Experimental findings from PubChem BioAssay (NCATS) are described below.

Records with an inconclusive call do not appear. Where a call stands in place of a potency, no number is given. Activity calls are given as the source filed them. The call rests on the fitted dose curve; in most records, active means well fitted cell-killing curve with a large enough effect; inconclusive means small, poorly fitted or top-dose-only effect, or effect the other way; inactive means no such curve, though single readings can be large or run the other way.
Potency means the concentration at half of the fitted maximal effect.

The nature of the experiment: Quantitative High-Throughput drug screen in 47 multiple myeloma cell lines against the NCATS MIPE library collection: XG1_PLB cell viability assay (AID 1919866). Further: nearly all actives have a fitted effect of over 35% in size. The settings on record: CellTiter-Glo ATP, 48 h; series mostly up to 45.8 µM. The text has this:
PI: Beverly A. Mock Ph.D.
Laboratory of Cancer Biology and Genetics,
Center for Cancer Research, National Cancer Institute,
National Institute of Health, Bethesda, Maryland
Drug resistance and disease progression are common in multiple myeloma (MM) patients, underscoring the need for new therapeutic combinations. […] We hypothesized that effective combinations would reduce MYC expression and enhance p16 activity. […] These preclinical data identify potentially useful drug combinations for evaluation in drug-resistant MM and reveal potential mechanisms of combined drug sensitivity.
Described herein is the primary MIPE qHTS used to cherrypick compounds. Validated compounds were then further tested for potential synergistic activiy.
[1] Peat TJ, Gaikwad SM, Dubois W, Gyabaah-Kessie N, Zhang S, Gorjifard S, Phyo Z, Andres M, Hughitt VK, Simpson RM, Miller MA, Girvin AT, Taylor A, Williams D, D'Antonio N, Zhang Y, Rajagopalan A, Flietner E, Wilson K, Zhang X, Shinn P, Klumpp-Thomas C, McKnight C, Itkin Z, Chen L, Kazandijian D, Zhang J, Michalowski AM, Simmons JK, Keats J, Thomas CJ, Mock BA. Drug combinations identified by high-throughput screening promote cell cycle transition and upregulate Smad pathways in myeloma. Cancer Lett. 2023 Aug 1;568:216284. doi: 10.1016/j.canlet.2023.216284. Epub 2023 Jun 24. PMID: 37356470; PMCID: PMC10408729.
SEQUENCE No. (e.g., 1, 2, 3, etc.); […] (e.g., Cells, Incubation, Reagent, etc.); VALUE and DESCRIPTION.
1; Cells; 5 uL; white, solid bottom 1536-well Greiner assay plate.
2; Compounds; 23 nL; Kalypsis pin tool (Wako USA) equipped with a 1536-well pin head to transfer to the assay plates.
3; Incubation; 48 hours; 37C incubation.
4; Reagent;5uL; CellTiter Glo (Promega).
5; Detector; 425V; Luminescence; Viewlux PerkinElmer.
NOTES (numbers refer to Sequence numbers above)
1. The cell-based screening methods employed in this study were like those previously published. Briefly, the corresponding myeloma cell lines were screened in 1,536-well plates with 500 cells, 5-uL per well for inhibition of cell viability (assessed by measuring ATP levels with CellTiterGlo).
2. NCATS MIPE 4.0 library of approved and investigational drugs were added using the Kalypsis pin tool. Wells treated with DMSO only for 100% viability and media only for 0% viability were used as controls.
3. The assay plates were covered and incubated for 48 hours in a 37C, 5% CO2 incubator with controlled humidity.
4. After 48 hours, CellTilter-GloTM luminescent substrate mix (Promega) reagent was added to the assay plate and plates we incubated for 5 min at room temperature.
5. Signal was measured as median relative luminescence units on a ViewLux (PerkinElmer) multiplate reader.
[1] Heske CM, Davis MI, Baumgart JT, Wilson K, Gormally MV, Chen L, Zhang X, Ceribelli M, Duveau DY, Guha R, Ferrer M, Arnaldez FI, Ji J, Tran HL, Zhang Y, Mendoza A, Helman LJ, Thomas CJ. Matrix Screen Identifies Synergistic Combination of PARP Inhibitors and Nicotinamide Phosphoribosyltransferase (NAMPT) Inhibitors in Ewing Sarcoma. Clin Cancer Res. 2017 Dec 1;23(23):7301-7311. doi: 10.1158/1078-0432.CCR-17-1121. Epub 2017 Sep 12. PMID: 28899971; PMCID: PMC6636827.
(In general: In ATP-based viability assays light output follows the ATP content of the culture.)
Take `Oc1c(Cl)cc(Cl)c2cccnc12`: the Potency was 11.8 µM (active).

For `Cc1onc(-c2ccccc2Cl)c1C(=O)N[C@@H]1C(=O)N2[C@@H]1SC(C)(C)[C@@H]2C(=O)O`, the Potency result is “inactive”.

As to `CNS(=O)(=O)Cc1ccc2[nH]cc(CCN(C)C)c2c1`, the Potency entry is “inactive”.

Consider `COc1ccc2c(c1)c(CC(=O)OCC(=O)O)c(C)n2C(=O)c1ccc(Cl)cc1`, for which the Potency entry was “inactive”.

In the case of `COc1cc(NS(=O)(=O)c2ccc(N)cc2)nc(OC)n1`, the Potency result is “inactive”.

Regarding `OC(Cn1cncn1)(Cn1cncn1)c1ccc(F)cc1F`, the Potency result is “inactive”.

On to `CN(C)CCc1c[nH]c2ccc(C[C@H]3COC(=O)N3)cc12`, for which the Potency result is “inactive”.

In the case of `CC(N)C12CC3CC(CC(C3)C1)C2` (stereo not given), the Potency result is “inactive”.

As for `NS(=O)(=O)c1cc2c(cc1Cl)NC(C(Cl)Cl)NS2(=O)=O` (stereo not given), the Potency result was “inactive”.

On to `CC1=CC(=O)c2ccccc2C1=O`, for which the Potency is 23.5 µM (active).

For the compound `CNCC[C@H](Oc1cccc2ccccc12)c1cccs1`, the Potency was 0.833 µM (active).

Turning to `Nc1nc(=S)c2[nH]cnc2[nH]1`, the Potency is 0.662 µM (active).

Regarding `COc1ccc(-c2ccc3cc(C(=O)O)ccc3c2)cc1C12CC3CC(CC(C3)C1)C2`, the Potency entry was “inactive”.

Regarding `COc1nc(N)nc2c1ncn2[C@@H]1O[C@H](CO)[C@@H](O)[C@@H]1O`, the Potency result is “inactive”.

For the compound `Cc1ncc([N+](=O)[O-])n1CCO`, the Potency entry was “inactive”.

Consider `CNC(=O)c1cc(Oc2ccc(NC(=O)Nc3ccc(Cl)c(C(F)(F)F)c3)cc2)ccn1`, for which the Potency is 5.9 µM (active).

In the case of `CCCOc1ccc(C(=O)OCCN(CC)CC)cc1N`, the Potency result was “inactive”.

Regarding `CNNCc1ccc(C(=O)NC(C)C)cc1`, the Potency entry was “inactive”.

Turning to `Nc1ccc(S(=O)(=O)Nc2ccccn2)cc1`, the Potency result is “inactive”.

In the case of `CCc1cc(C(N)=S)ccn1`, the Potency entry is “inactive”.

Turning to `CC(C)OC(=O)C(C(=O)OC(C)C)=C1SC=CS1`, the Potency result was “inactive”.

Regarding `CCCc1nc(C)c2c(=O)[nH]c(-c3cc(S(=O)(=O)N4CCN(CC)CC4)ccc3OCC)nn12`, the Potency is 5.9 µM (active).

As to `CCC(=O)O[C@]1(C(=O)SCF)[C@H](C)C[C@H]2[C@@H]3C[C@H](F)C4=CC(=O)C=C[C@]4(C)[C@@]3(F)[C@@H](O)C[C@@]21C`, the Potency was 14.8 µM (active).

As to `CN(CCOc1ccc(CC2SC(=O)NC2=O)cc1)c1ccccn1` (stereo not given), the Potency result was “inactive”.

In the case of `C#CCN[C@@H]1CCc2ccccc21`, the Potency entry is “inactive”.

With `OCc1ccc(-c2nn(Cc3ccccc3)c3ccccc23)o1`, the Potency result is “inactive”.

In the case of `CCn1cc(C(=O)O)c(=O)c2cc(F)c(N3CCNCC3)nc21`, the Potency result is “inactive”.

For the compound `CCn1cc(C(=O)O)c(=O)c2cc(F)c(N3CCNCC3)cc21`, the Potency result is “inactive”.

On to `O=C(N[C@H](CO)[C@H](O)c1ccc([N+](=O)[O-])cc1)C(Cl)Cl`, for which the Potency entry was “inactive”.

Regarding `CCN(CC)CCn1c(=O)c(Cc2ccc(OC)cc2)nc2ccccc21`, the Potency result was “inactive”.

With `COc1ccc(C(=O)CC(=O)c2ccc(C(C)(C)C)cc2)cc1`, the Potency is 1.66 µM (active).

On to `O=NN(CCCl)C(=O)NC1CCCCC1`, for which the Potency result is “inactive”.

Regarding `Cc1noc(NS(=O)(=O)c2ccc(N)cc2)c1C`, the Potency result was “inactive”.

Turning to `O=S(=O)(O)CCS`, the Potency result is “inactive”.

As for `O=c1cc(O)c(Cl)c[nH]1`, the Potency was 3.72 µM (active).

In the case of `COc1cc(NCc2ccc3nc(N)nc(N)c3c2C)cc(OC)c1OC`, the Potency is 3.72 µM (active).

In the case of `Nc1nc(N)c2nc(CNc3ccc(C(=O)NC(CCC(=O)O)C(=O)O)cc3)cnc2n1` (stereo not given), the Potency was 0.0332 µM (active).

For `O=C(O)CSCC(=O)NC1CCSC1=O` (stereo not given), the Potency entry is “inactive”.

For `O=C(O)c1cc(=O)[nH]c(=O)[nH]1`, the Potency entry was “inactive”.

As for `Cc1nnc(NS(=O)(=O)c2ccc(N)cc2)s1`, the Potency is 1.32 µM (active).
